Measurements taken from PubChem BioAssay AID1159580 (chemical genetic matrix, 2015).
Out of some 5,500 compounds screened, about 2,000 (36%) were called active. About 18% were inconclusive and are not listed. No stated cut-off is given here; in the data, active means normalized growth mostly below about 0.91 (no sharp cut-off); inconclusive means no clear call, values can overlap the other calls; inactive means mostly above about 0.92. The list shows a part of the results.

Assay: chemical genetic growth profiling, strain panel (AID 1159580);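 further: tested at 20 µM; growth read once vehicle control cultures reached saturation at 30 °C; 1 = growth at the plate median or of vehicle wells; lower values mean less growth of the strain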
Settings: S. cerevisiae deletion strains, growth OD

Measured: normalized growth

COC(=O)[C@]1(C)CCC[C@]2(C)c3ccc(C(C)C)cc3C(=O)CC12 (stereo partly drawn)
inactive: locus YAL013W, strain DEP1, active compounds read low 0.981 | locus YAL021C, strain ccr4, active compounds read low 0.992 | locus YAL026C, strain drs2, active compounds read low 0.952 | locus YAL030W, strain snc1, active compounds read low 0.974 | locus YBL061C, strain skt5, active compounds read low 0.972 | locus YBR009C, strain hhf1, active compounds read low 0.961 | locus YBR021W, strain FUR4, active compounds read low 1.1 | locus YBR023C, strain chs3, active compounds read low 0.973 | locus YBR229C, strain ROT2, active compounds read low 0.986 | locus YBR231C, strain swc5, active compounds read low 0.968 | locus YBR279W, strain paf1, active compounds read low 0.971 | locus YCL011C, strain gbp2, active compounds read low 0.961 | locus YCL016C, strain dcc1, active compounds read low 0.979 | locus YCL029C, strain bik1, active compounds read low 1.01 | locus YCL061C, strain MRC1, active compounds read low 0.968 | locus YCL069W, strain vba3, active compounds read low 0.956 | locus YCR088W, strain abp1, active compounds read low 0.96 | locus YDL005C, strain med2, active compounds read low 0.945 | locus YDL035C, strain GPR1, active compounds read low 0.999 | locus YDL040C, strain nat1, active compounds read low 0.96 | locus YDL074C, strain BRE1, active compounds read low 0.863 | locus YDL101C, strain DUN1, active compounds read low 0.969 | locus YDL134C, strain PPH21, active compounds read low 0.974 | locus YDL185W, strain tfp1, active compounds read low 1 | locus YDL192W, strain arf1, active compounds read low 1.01 | locus YDR001C, strain nth1, active compounds read low 0.957 | locus YDR069C, strain doa4, active compounds read low 0.974 | locus YDR101C, strain arx1, active compounds read low 1.01 | locus YDR137W, strain rgp1, active compounds read low 0.866 | locus YDR150W, strain NUM1, active compounds read low 0.975 | locus YDR159W, strain sac3, active compounds read low 0.95 | locus YDR162C, strain NBP2, active compounds read low 0.866 | locus YDR195W, strain ref2 0.97 | locus YDR297W, strain sur2, active compounds read low 0.967 | locus YDR318W, strain mcm21, active compounds read low 1.02 | locus YDR334W, strain swr1, active compounds read low 0.948 | locus YDR335W, strain msn5, active compounds read low 0.978 | locus YDR388W, active compounds read low 1 | locus YDR502C, strain sam2, active compounds read low 0.985 | locus YEL003W, strain gim4, active compounds read low 0.977 | locus YEL037C, strain rad23, active compounds read low 0.95 | locus YEL061C, strain CIN8 (second series), active compounds read low 0.948 | locus YEL061C, strain CIN8, active compounds read low 0.997 | locus YER015W, strain faa2, active compounds read low 0.974 | locus YER016W, strain bim1, active compounds read low 0.958 | locus YER110C, active compounds read low 1.02 | locus YER111C, strain swi4, active compounds read low 0.956 | locus YER155C, strain BEM2 (second series), active compounds read low 0.956 | locus YER155C, strain BEM2, active compounds read low 0.995 | locus YER167W, strain BCK2, active compounds read low 0.997 | locus YFR010W, strain ubp6, active compounds read low 0.977 | locus YGL078C, strain dbp3, active compounds read low 0.988 | locus YGL086W, strain mad1, active compounds read low 1.01 | locus YGL167C, strain pmr1, active compounds read low 0.928 | locus YGL173C, strain kem1, active compounds read low 0.97 | locus YGL227W, strain vid30, active compounds read low 0.972 | locus YGL240W, strain doc1, active compounds read low 0.973 | locus YGL248W, strain PDE1, active compounds read low 0.971 | locus YGL253W, strain hxk2, active compounds read low 0.978 | locus YGR078C, strain PAC10, active compounds read low 0.957 | locus YGR135W, strain pre9, active compounds read low 0.954 | locus YGR229C, strain SMI1, active compounds read low 0.861 | locus YGR252W, strain gcn5, active compounds read low 1.1 | locus YHR013C, strain ard1, active compounds read low 0.959 | locus YHR027C, strain rpn1, active compounds read low 0.971 | locus YHR030C, strain SLT2, active compounds read low 1 | locus YHR079C, strain IRE1 (second series), active compounds read low 0.999 | locus YHR094C, strain hxt1, active compounds read low 0.995 | locus YHR129C, strain ARP1, active compounds read low 0.994 | locus YHR142W, strain chs7, active compounds read low 0.98 | locus YHR200W, strain rpn10, active compounds read low 0.993 | locus YIL066C, strain RNR3, active compounds read low 0.974 | locus YIL073C, strain SPO22, active compounds read low 1.01 | locus YIL125W, strain kgd1, active compounds read low 0.996 | locus YIR030C, strain dcg1, active compounds read low 0.993 | locus YJL092W, strain hpr5, active compounds read low 0.946 | locus YJL095W, strain BCK1 (second series), active compounds read low 0.972 | locus YJL095W, strain BCK1, active compounds read low 0.889 | locus YJL115W, strain asf1, active compounds read low 0.962 | locus YJL129C, strain trk1, active compounds read low 0.899 | locus YJL134W, strain LCB3, active compounds read low 0.989 | locus YJL154C, strain vps35, active compounds read low 0.967 | locus YJL164C, strain tpk1, active compounds read low 0.957 | locus YJL166W, strain qcr8, active compounds read low 0.968 | locus YJL168C, strain set2, active compounds read low 0.998 | locus YJL187C, strain SWE1 (second series), active compounds read low 0.98
active: locus YBR171W, strain sec66, active compounds read low 0.869 | locus YDR392W, strain spt3, active compounds read low 0.732
